The list shows a part of the results. Entries that show only a call come without a potency. Records with an inconclusive call do not appear. Active and inactive are the calls of the source. The call rests on the fitted dose curve.

Amyloid-beta precursor protein (Homo sapiens), sequence (P05067 whole entry, looked up): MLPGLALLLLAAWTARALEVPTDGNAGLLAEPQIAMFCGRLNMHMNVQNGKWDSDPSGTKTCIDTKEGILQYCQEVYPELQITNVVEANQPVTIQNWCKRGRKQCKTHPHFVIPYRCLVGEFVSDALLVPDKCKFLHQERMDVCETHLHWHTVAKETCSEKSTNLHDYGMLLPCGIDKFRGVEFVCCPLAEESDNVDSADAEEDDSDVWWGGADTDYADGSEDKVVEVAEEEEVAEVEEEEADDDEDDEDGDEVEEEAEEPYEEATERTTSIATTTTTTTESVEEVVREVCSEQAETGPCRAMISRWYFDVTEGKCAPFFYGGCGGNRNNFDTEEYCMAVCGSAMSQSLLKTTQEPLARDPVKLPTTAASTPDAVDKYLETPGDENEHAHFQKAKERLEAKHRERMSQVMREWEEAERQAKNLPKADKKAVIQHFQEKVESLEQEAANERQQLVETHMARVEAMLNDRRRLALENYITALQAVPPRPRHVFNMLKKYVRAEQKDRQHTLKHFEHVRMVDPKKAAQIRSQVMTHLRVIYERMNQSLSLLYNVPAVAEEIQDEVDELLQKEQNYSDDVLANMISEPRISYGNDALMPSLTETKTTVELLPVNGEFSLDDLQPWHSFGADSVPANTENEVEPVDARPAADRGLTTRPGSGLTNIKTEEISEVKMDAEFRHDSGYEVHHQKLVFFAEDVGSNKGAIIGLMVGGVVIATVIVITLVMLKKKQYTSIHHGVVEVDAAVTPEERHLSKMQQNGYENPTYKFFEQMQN

For this assay, the target named is Amyloid-beta precursor protein (Homo sapiens) (UniProt P05067). Description: Beta amyloid ThS binding assay. The conditions noted are these: Abeta1-42 fibrillization, thioflavin S fluorescence, overnight 37 C. As for the experimental part:
NIH Molecular Libraries Screening Centers Network [MLSCN] NIH Chemical Genomics Center [NCGC] MLSCN Grant: 1 X01 MH079825-01 Assay Provider: Jeffrey A. Kuret, Ohio State University NCGC Assay Overview: Alzheimer disease is characterized by the accumulation of proteinacious aggregates comprised of tau and beta-amyloid. The protein components of each lesion can be induced to form filaments under experimentally tractable times when incubated in vitro with anionic inducers such as alkyl sulfate detergents or fatty acids. […] Here we describe the in vitro fibrillization of beta-amyloid 1-42 (Abeta1-42). Abeta1-42 proteins were induced to form filaments by incubation overnight at 37 C in the presence of arachidonic acid. […] Small molecules capable of ThS displacement or antagonizing fibrillization result in a decrease in ThS fluorescence, allowing determination of binding affinities for molecules screened.
NCGC Assay Protocol Summary Human Beta amyloid peptide 1-42 (American Peptide Co., Sunnyvale, CA) was resuspended in hexafluoroisopropanol (by vortexing in a glass vial) to a final concentration of 1 mM. […] Fluorescence (ex = 440 nm; em = 485 nm) was measured after brief shaking (10 s) in a FlexStation plate reader (Molecular Devices, Sunnyvale, CA) operated at sensitivity 10, automatic PMT. […]
Turning to `Oc1ccc(O)c2c(O)cccc12`, the Potency was 4.52 µM (active).
Consider `O=C(CCCCn1c(=O)[nH]c2ccccc2c1=O)NCc1ccc2c(c1)OCO2`, for which the compound was called inactive.

The values are drawn from PubChem BioAssay AID956 (National Center for Advancing Translational Sciences (NCATS), 2007).
